Giardia FBPA inh = blocks Giardia fructose-bisphosphate aldolase activity | purified Giardia FBPA | Potency, µM (series often up to 59.6 µM), without a hit: at the top dose activity, negative = inhibition, hits mostly inhibitors | actives 0.71% (n = 290,000); also: potency is read from the fitted curve at half-maximal effect; % is scaled to controls: 0 for no effect and ±100 for the full control effect; nearly all actives have a fitted effect of over 55% in size
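40 nM FBPA preincubated 10 min at RT with compound (up to 57.5 uM final), then substrate plus GAPDH/TPI/NAD/arsenate coupling and diaphorase/resazurin added. Fluorescence read after 20 min at RT, 525/598 nm.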
RE007 growth inh = less growth of the S. pombe RE007 Vpr strain. actives 0.21% (n = 360,000). Potency, µM (top dose mostly 92.2 µM), inactives show top-dose activity change, negative = less growth, usual class: inhibitors. S. pombe RE007 Vpr strain, BacTiter-Glo ATP luminescence, 24 h; active = well fitted falling curve with a large enough effect; inconclusive = small, poorly fitted or top-dose-only effect; inactive = no such curve, though single readings can be large or run the other way; also: potency is read from the fitted curve at half-maximal effect; % is scaled to controls: 0 for no effect and ±100 for the full control effect; nearly all actives have a fitted effect of over 50% in size
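Fission yeast strain RE007, carrying one chromosomally integrated HIV-1 vpr copy, was seeded at OD 0.01 in PMG+AL medium with 23 nL pinned compound. After 24 h at 30 °C and 99% humidity, viability was read by BacTiter-Glo luminescence.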
LmPK inh = LmPK (Leishmania mexicana) enzyme inhibition; AID 1721; Potency, µM (top dose mostly 57.5 µM), for inactives: at the highest dose activity change, negative = inhibition, hits mostly inhibitors; purified LmPK, Kinase-Glo ATP luminescence, 1 h; actives 0.37% (n = 290,000); also: potency is read from the fitted curve at half-maximal effect; % is scaled to controls: 0 for no effect and ±100 for the full control effect
Target sequence (Q27686 whole entry, looked up): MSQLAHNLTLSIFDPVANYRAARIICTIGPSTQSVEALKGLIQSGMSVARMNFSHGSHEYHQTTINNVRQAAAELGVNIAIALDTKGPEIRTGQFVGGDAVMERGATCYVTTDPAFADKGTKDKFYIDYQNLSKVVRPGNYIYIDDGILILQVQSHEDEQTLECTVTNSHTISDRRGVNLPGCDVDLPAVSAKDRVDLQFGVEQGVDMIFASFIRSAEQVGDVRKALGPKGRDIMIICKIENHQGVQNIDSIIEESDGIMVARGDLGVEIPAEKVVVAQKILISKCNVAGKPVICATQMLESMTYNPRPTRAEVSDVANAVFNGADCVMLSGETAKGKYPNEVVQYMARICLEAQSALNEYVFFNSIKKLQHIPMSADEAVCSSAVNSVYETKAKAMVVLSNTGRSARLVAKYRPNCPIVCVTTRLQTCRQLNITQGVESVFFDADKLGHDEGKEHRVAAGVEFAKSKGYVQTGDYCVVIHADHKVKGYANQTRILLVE
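qHTS format; LmPK 0.1 nM; substrates PEP 0.5 mM and ADP 0.1 mM. One-hour room-temperature incubation, then coupled luciferase luminescence; 0.5 nM enzyme wells mark activation.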
Tb PYK inh = inhibitors of Trypanosoma brucei pyruvate kinase. Q57TT1. TbPYK enzyme, Kinase-Glo Plus ATP luminescence, 45 min. Potency, µM (titrated, usually from 76.8 µM), without a hit: top-dose activity, negative = inhibition, actives largely listed as inhibitors. actives 0.12% (n = 410,000). AID 624173; also: potency is read from the fitted curve at half-maximal effect; % is scaled to controls: 0 for no effect and ±100 for the full control effect; nearly all actives have a fitted effect of over 50% in size
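Readout: single end-point luminescence (Kinase-Glo Plus, 10 min). Reaction conditions were TbPYK/substrate plus 130 uM ADP, 45 min at RT, pH 7.2 TEA buffer. No-enzyme wells served as controls, and data were normalized before concentration-response fitting.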
CHX counter = affects cycloheximide protein synthesis inhibition readout, counter-screen; actives 12% (n = 300,000); cell reporter, cycloheximide protein synthesis inhibition counterscreen; max response, %; in the data active = max response mostly above about 13%, no sharp cut-off; inactive = mostly below about 14%; also: read at 38.3 µM for the half of the compounds with a filed dose; 0% is about no effect
Shiga inhibitor = inhibitors of Shiga toxin in Vero cells | inhibition, % at 38.7 µM | Vero cells, Shiga toxin protein synthesis inhibition reporter | actives 9.2% (n = 290,000); in the data active = inhibition mostly above about 28%, no sharp cut-off; inactive = mostly below about 43%; also: 0% is about no effect
Numbers without * were called inactive; ? = inconclusive; · = not tested or not shown; [ ] = dose if it differs, or a comment. Shown is part of a subset that was picked to be rich in hits. Unless noted, calls follow the shape of the dose curve; as a rule, active = well fitted curve in the direction sought with a large enough effect; inconclusive = small, poorly fitted or top-dose-only effect, or another doubt; inactive = no such curve, though single readings can be large; an effect the other way counts as inactive or inconclusive.

SMILES	Giardia FBPA inh	RE007 growth inh	LmPK inh	Tb PYK inh	CHX counter	Shiga inhibitor
O=C(CSc1ncccc1-c1nc2ccccc2[nH]1)N1CCc2ccccc21	5%	-3%	2%	-11%	85*	26
CCSc1nnc(NC(=O)CCNC(=O)c2ccccc2Cl)s1	·	5%	·	6%	·	·
CCOc1ccc(/C=C2\SC(=O)N(c3ccc(O)cc3)C2=O)cc1OC	4%	10%	-2%	6%	20*	13
CCn1nc(C)c(/C=N/NC(=O)Cn2nc(C)cc2C)c1C	4%	0%	2%	0%	4	31
Cc1c(Cl)cccc1NC(=O)C(C)n1nc(C)c2c(C)n(-c3ccccc3)nc2c1=O (centres undefined)	·	·	·	0%	·	·
O=C(Nc1ccc(Cc2ccncc2)cc1)c1ccc(Cl)c([N+](=O)[O-])c1	?	-3%	1%	-1%	8.6*	-2
CCn1ncc(Br)c1C(=O)Nc1ncc(C)s1	-4%	-8%	-5%	4%	27	69*
Cc1c(C(=O)/C=C/c2cccs2)oc2ccc(F)cc12	0%	-1%	0%	-6%	36*	73*
CSc1ccccc1OCc1cc(C(=O)N(C)CC2COCCO2)no1 (centres undefined)	·	-23%	-4%	4%	30*	61*
O=C(Nc1ccc2c(c1)OCO2)c1ccc(Cl)cc1Cl	·	-22%	-9%	1%	-2	-12
OCC1=C[C@@H](O)[C@@H]2C=CO[C@@H](O[C@@H]3O[C@H](CO)[C@@H](O)[C@H](O)[C@H]3O)[C@H]12	·	3%	·	6%	·	·
Cc1ccccc1N=CC=C1OC(C)(C)C(C)(C)O1	5%	-17%	1%	-1%	-1	-9
Cc1cccc(CNC(=O)c2ccc(NC(=O)C3=CSCCO3)cc2)c1	-12%	-7%	2%	-20%	40*	38
Cc1ccc2[nH]c3c(N4CCN(Cc5ccccc5)CC4)ncnc3c2c1	-1%	-24%	7%	5%	9	20
Cc1cccc2cc(CN(Cc3nnnn3Cc3ccco3)C3CCCC3)c3nnnn3c12	-3%	-3%	6%	-2%	10	29*
COc1ccc(Cc2nnc(Nc3ccc(Cl)cc3)[nH]c2=O)cc1	3%	10%	-5%	-2%	18*	16
COc1ccc(-c2cn3cccc(C)c3n2)cc1F	-26%	-27%	?	0%	57*	113*
Fc1ccc(Cn2nnnc2C(c2cccs2)N2CCN(C3CCCCC3)CC2)cc1 (centres undefined)	-2%	-9%	-1%	0%	14*	55*
COc1cc(NC(=O)COc2ccc(-n3ccnc3)cc2)cc(OC)c1	5%	12%	0%	-1%	6	21
CC(C)Oc1ccc(CCN=C(N)N=C(N)N)cc1Cl	4%	2%	1%	11%	29*	51*
CCOc1ccccc1CNS(=O)(=O)c1ccc(-c2coc(C)n2)cc1	·	·	·	-1%	·	·
C/C(=N\Nc1ccc(C(=O)O)cc1)c1ccc(Br)cc1	8%	-18%	4%	2%	21*	42*
CC(=O)Nc1cccc(NC(=O)CSc2cn(CC(=O)N3CCCCCC3)c3ccccc23)c1	·	·	·	-9%	·	·
CCSc1ncc(Cl)c(C(=O)Nc2ccc(S(=O)(=O)N3CCCCC3)cc2)n1	·	·	·	-1%	·	·
COc1ccc(NC(=O)Cn2c(=O)nc(-c3ccccc3)c3ccccc32)cc1OC	·	·	·	-4%	·	·
SMILES	Giardia FBPA inh	RE007 growth inh	LmPK inh	Tb PYK inh	CHX counter	Shiga inhibitor
O=C(/C=C/c1ccccc1)Nc1ccc(CN2CCOCC2)cc1	5%	2%	-2%	-8%	47*	35*
COc1ccccc1C(=O)NNC(=O)c1ccc(Br)o1	·	-21%	1%	6%	44*	82*
OCC1OC(n2cnc3c(SCc4ccccc4)nc(F)nc32)C(O)C1O (centres undefined)	·	-7%	·	-21%	·	·
COc1cccc(NS(=O)(=O)c2ccc3[nH]cc(C(=O)N(C)C4CCCCC4)c(=O)c3c2)c1	·	·	·	3%	·	·
Cc1nc(-c2ccccc2)sc1C(=O)O	-5%	3%	-8%	6%	31*	84*
Cc1[nH]c2ccc(C(=O)Nc3ccncc3)cc2c1C	-8%	-17%	1%	2%	23*	50*
NC(=O)C1CCN(C(=S)c2ccc(-c3ccc(Br)cc3)o2)CC1	3.5µM*	-5%	-4%	?	37*	78*
CCOC(=O)C1CCN(Cc2ccc(OCc3ccccc3)cc2)CC1	?	-12%	-15%	4%	3	6
Cc1ccc(O)c(N=Nc2ccccc2)n1	-3%	?	·	?	·	·
Cc1ccoc1C(=O)NCCNc1ccc(Cl)cc1[N+](=O)[O-]	0%	-24%	5%	-10%	14*	27
CCc1ccc(CN(Cc2ccco2)C(=O)c2cc(-c3ccc(C)c(F)c3)on2)cc1	·	·	·	-3%	·	·
O=C(O)/C=C/c1ccc([N+](=O)[O-])o1	-6%	-6%	7%	-9%	-2	-8
O=C(Nc1cc(Sc2ccccn2)cc([N+](=O)[O-])c1)c1cccc(Cl)c1	-20%	20%	1%	-3%	9	8
Cc1cc(=O)cc(C)n1-c1ccccc1N	7%	-1%	-5%	0%	-3	-4
COc1ccc(C(=O)NC(=S)N2CCCc3ccccc32)cc1OC	-8%	5%	-1%	-7%	21*	15
CCc1cc2c(cc3c(=O)n(CC(=O)N4CCCCC4)nc(CC)n32)s1	·	·	·	4%	·	·
O=C(CN1C(=O)c2ccccc2C1=O)NCCc1c[nH]c2ccc(Cl)cc12	-1%	-6%	5%	0%	-3	16
Cc1oc(-c2ccc(C(=O)N(C)Cc3ccccc3)cc2)nc1CN1CCc2ccccc21	·	·	·	6%	·	·
CCN(CC)C(=S)S	·	·	·	-9%	·	·
CC(C)NC(=O)c1ccc2c(c1)N(Cc1ccccc1)C(=O)C(C)(C)O2	5%	-3%	-3%	-19%	1	-8
Cc1ccc(Nc2nc(-c3ccc(O)c(O)c3)cs2)nc1	-26%	10%	3%	-8%	62*	113*
Nn1c(SCC(=O)Nc2ccccc2F)nnc1C1CCCCC1	14%	3%	5%	4%	-1	7
O=C(CCS(=O)(=O)c1ccc(F)cc1)N1CCOCC1	7%	21%	-1%	-6%	14*	46*
Cc1cccc(OCc2ccc(-c3nc(C#N)c(N4CCC(C(N)=O)CC4)o3)o2)c1	·	·	·	-6%	·	·
Cc1cc(SCC(=O)N/N=C/c2ccc(O)c(O)c2)nc2ccccc12	-26%	-11%	13%	-5%	1	-2
COc1cccc(NC(=O)c2cnn(-c3ccccc3)c2-n2cccc2)c1	·	·	·	0%	·	·
O=C(CNC(=O)c1cccs1)N/N=C/c1ccc(O)cc1O	23%	-15%	0%	5%	-2	1

Source: PubChem
